In assay [1] the target is Cellular tumor antigen p53 (Homo sapiens) (UniProt P04637). The assay can be described thus: Primary qHTS for small molecule compounds that upregulate eGFP-tagged delta133p53alpha (in N-terminal) cells. (AID 2060322). Further: nearly all actives have a fitted effect of over 75% in size. Further: potency means the concentration at half of the fitted maximal effect.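 On activation: cells pre-induced with doxycycline then dosed without doxycycline; series mostly up to about 56 µM; 0% = DMSO vehicle and 100% = reference activator.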 The note with it: NCI-H358 eGFP-delta133p53alpha fluorescence, 24 h; activation: stronger effect = higher value. A digest of the protocol:
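NCI-H358 cells pre-induced 24 h with 10 ng/ml doxycycline for eGFP-delta133p53alpha, plated dox-free and exposed 24 h at 37C to titrated compounds. Fixed, Hoechst-stained; gated GFP peak intensity by laser scanning cytometry, normalized to DMSO (0%) and 57.5 uM 5-azacytidine (100%).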
(Quantitative high-throughput screening tests each substance at several concentrations.)

Assay [2] deals with Aldehyde dehydrogenase, mitochondrial (Homo sapiens) (UniProt P05091). Description: qHTS for Inhibitors of the Aldehyde Dehydrogenase Family (ALDH2) Primary screen (AID 2061308).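 Further: plate controls were vehicle for no effect and reference inhibitor for full effect; nearly all actives have a fitted effect of over 55% in size.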
For assay [3], the target named is Retinaldehyde dehydrogenase 3 (Homo sapiens) (UniProt P47895). Description: qHTS for Inhibitors of the Aldehyde Dehydrogenase Family (ALDH1A3) Primary screen (AID 2061315).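 Further: plate controls were DMSO vehicle for no effect and reference inhibitor for full effect.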

Our source for the activation, Potency and activity change, negative = inhibition values is PubChem BioAssay (NCATS).

The structures appear in SMILES notation. Several values for one entry are separate records, joined by “and”; a condition that tells them apart may be missing. Equal values may be shown once. Records with an inconclusive call do not appear. Values without a mark were called inactive. Activity calls are given as the source filed them. The call rests on the fitted dose curve; in most records, active means well fitted curve in the direction sought with a large enough effect; inconclusive means small, poorly fitted or top-dose-only effect, or another doubt; inactive means no such curve, though single readings can be large; an effect the other way counts as inactive or inconclusive.

Sequence of Cellular tumor antigen p53 (Homo sapiens) (P04637 whole entry, looked up): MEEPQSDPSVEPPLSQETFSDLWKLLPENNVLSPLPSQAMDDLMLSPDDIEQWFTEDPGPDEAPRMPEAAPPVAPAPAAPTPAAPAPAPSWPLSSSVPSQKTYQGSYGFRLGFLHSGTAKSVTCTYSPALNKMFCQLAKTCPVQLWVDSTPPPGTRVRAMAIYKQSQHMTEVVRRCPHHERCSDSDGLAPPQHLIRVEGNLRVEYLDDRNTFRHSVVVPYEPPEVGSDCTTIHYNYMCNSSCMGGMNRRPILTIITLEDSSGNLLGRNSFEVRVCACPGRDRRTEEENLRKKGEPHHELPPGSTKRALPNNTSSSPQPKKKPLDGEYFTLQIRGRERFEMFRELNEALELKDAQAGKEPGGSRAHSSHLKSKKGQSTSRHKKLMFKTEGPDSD

With `CC/C=C(\C(=O)N[C@@H]1C(=O)N2C(C(=O)OCOC(=O)C(C)(C)C)=C(COC(N)=O)CS[C@H]12)c1csc(N)n1`, in assay [1], the activation is 2.82% and -18.4%. Moreover, the Potency result in assay [2] and in assay [3] was “inactive” throughout.
For `OC[C@@]1(O)CO[C@@H](OC[C@H]2O[C@@H](OCc3ccccc3)[C@H](O)[C@@H](O)[C@@H]2O)[C@@H]1O`, the activation in assay [1] is -13.7%. For the same compound, the Potency entry in assay [2] and in assay [3] was “inactive” in each case.
Take `CC(=O)CCC1=C(C)C(O[C@@H]2O[C@H](CO)[C@@H](O)[C@H](O)[C@H]2O)C(O)CC1(C)C` (some centres not stated): in assay [1], the activation was -3.82%. Moreover, the Potency result in assay [2] and in assay [3] was “inactive” in each case.
Regarding `C[C@@H]1O[C@@H](O[C@H]2[C@H](OC(=O)[C@]34CCC(C)(C)C[C@H]3C3=CCC5[C@@]6(C)C[C@H](O)[C@H](O[C@@H]7O[C@H](CO)[C@@H](O)[C@H](O)[C@H]7O)[C@@](C)(CO)C6[C@H](O)C[C@@]5(C)[C@]3(C)CC4)OC[C@H](O)[C@@H]2O)[C@H](O)[C@H](O)[C@H]1O[C@@H]1OC[C@@H](O)[C@H](O[C@@H]2OC[C@](O)(CO)[C@H]2O)[C@H]1O` (some centres not stated), the activation in assay [1] was 5.36%. Moreover, the activity change, negative = inhibition in assay [2] is 8.31% [at 11.2 µM]; in assay [3], 7.08% [at 11.2 µM].
Regarding `Cn1cc(-c2ccc3nnc(Sc4ccc5nn(C)cc5c4)n3n2)cn1`, in assay [1], the activation is -4.46%. The Potency entry in assay [2] and in assay [3] was “inactive” in each case.
`O=C(OCC12OC1C=CC(OC(=O)c1ccccc1)C2O)c1ccccc1` (configuration not stated): in assay [1], the activation was 10.7%. In addition, the Potency entry in assay [2] and in assay [3] was “inactive” throughout.
With `COc1cc(O)c([C@@H](CC(=O)N2CC(C)CC(C)C2)c2ccc3c(c2)OCO3)c(OC)c1` (some centres not stated), the activation in assay [1] was 28.3%. In addition, the Potency result in assay [2] and in assay [3] was “inactive” in each case.
For the compound `CCC1=C(C)C(=O)C(C)CC12C(=O)CCC2C(=O)O` (configuration not stated), the activation in assay [1] is -11.5%. In addition, the Potency entry in assay [2] and in assay [3] was “inactive” throughout.
With `CC(/C=C/[C@]1(O)[C@@]2(C)CO[C@@]1(C)C[C@@H](O)C2)=C\C(=O)O[C@@H]1O[C@H](CO)[C@@H](O)[C@H](O)[C@H]1O`, in assay [1], the activation was -16.8%. In addition, the Potency entry in assay [2] and in assay [3] was “inactive” each time.
Consider `CC(O)C(=O)/C=C/C=C/C(=O)OC1C=C2COC(=O)C2(O)C2(C)CCCC(C)(C)C12` (configuration not stated), for which, in assay [1], the activation is 10.7%. Also, the Potency entry in assay [2] and in assay [3] was “inactive” throughout.
As to `C=C1C(=O)O[C@H]2[C@H]1[C@@H](OC(=O)C(C)CO)C[C@@]1(C)[C@H](O)CCC(=O)[C@H]21` (some centres not stated), the activation in assay [1] is -11.5%. Besides, the Potency entry in assay [2] and in assay [3] was “inactive” each time.
Consider `CCNC1(C(N)=O)CN(c2nc(C)nc3c(-c4ccc(Cl)cc4)c(-c4ccccc4Cl)nn23)C1`, for which, in assay [1], the activation was -0.333%. Moreover, the Potency entry in assay [2] and in assay [3] was “inactive” throughout.
As for `C=C1C2CCC3C(CCC4[C@@]3(C)CCC[C@@]4(C)C(=O)O)(C2)[C@@H]1OC(=O)/C(C)=C\C` (some centres not stated), the activation in assay [1] was -8.93%. Moreover, the Potency entry in assay [2] and in assay [3] was “inactive” throughout.
Consider `C[C@@H]1C[C@@H](O)[C@@]2(CO)C(CO)=CCC[C@@H]2[C@@]12C[C@@H](c1ccoc1)OC2=O`, for which the activation in assay [1] was 21.4%. Besides, the Potency result in assay [2] and in assay [3] was “inactive” throughout.
As to `O=c1cc(N2CCN(c3cccc(C(F)(F)F)c3)CC2)[nH]c(=O)n1C1CCCCC1`, the activation in assay [1] is 25%. The Potency result in assay [2] and in assay [3] was “inactive” throughout.
`O=C(O[C@@H]1O[C@H](CO)[C@@H](O)[C@H](O)[C@H]1O)c1c(O)cc(O)cc1/C=C/c1ccccc1`: the activation in assay [1] was -23.7%. The Potency entry in assay [2] and in assay [3] was “inactive” in each case.
Consider `COC(=O)C1(Cc2ccc(O)cc2)OC(=O)C(OC)=C1c1ccc(O)cc1` (configuration not stated), for which the activation in assay [1] was -7.63%. Moreover, the Potency result in assay [2] and in assay [3] was “inactive” each time.
As for `C/C=C/C1=CC2=CC(=O)C(C)(O)C(OC(=O)c3c(C)cc(O)cc3O)C2CO1` (configuration not stated), the activation in assay [1] was -12.2%. Besides, the Potency entry in assay [2] and in assay [3] was “inactive” each time.
On to `C=C1[C@@H]2[C@H]3OC(=O)C(=C)[C@@H]3CC[C@@](C)(O)[C@@H]2C[C@@H]1O[C@@H]1O[C@H](CO)[C@@H](O)[C@H](O)[C@H]1O`, for which the activation in assay [1] is 15.2%. For the same compound, the Potency entry in assay [2] and in assay [3] was “inactive” each time.
Take `C[C@H]1CC(=O)Nc2cccc(-c3cnn(C(C)(C)C)c3)c2N1`: the activation in assay [1] was -12.5%. The Potency entry in assay [2] and in assay [3] was “inactive” in each case.
As to `COC(=O)C1=CO[C@@H](O[C@@H]2O[C@H](CO)[C@@H](O)[C@H](O)[C@H]2O)[C@@H]2[C@@H](CO)[C@@H](O)C(O)[C@H]12` (some centres not stated), in assay [1], the activation was -1.79%. The Potency result in assay [2] and in assay [3] was “inactive” each time.
Take `NC(=NCCCCCCN=C(N)/N=C(\N)Nc1ccc(Cl)cc1)/N=C(\N)Nc1ccc(Cl)cc1`: the Potency in assay [1] was 30.1 µM (active). Further, the Potency entry in assay [2] and in assay [3] was “inactive” in each case.
As for `CC(C)(O)C1CCC2(C)CCCC(C)(O)C2C1` (configuration not stated), in assay [1], the activation was 2.68%. Moreover, the Potency result in assay [2] and in assay [3] was “inactive” in each case.
As for `C=C1CCC(OC(C)=O)C2(C)CC3(O)OC(=O)C(C)=C3CC12` (configuration not stated), the activation in assay [1] was -2.29%. In addition, the Potency result in assay [2] and in assay [3] was “inactive” each time.
